Results as given in PubChem BioAssay (NCATS).
Records with an inconclusive call do not appear. The source made the active and inactive calls. Calls follow the shape of the dose curve; as a rule, active = well fitted inhibition curve with a large enough effect; inconclusive = small, poorly fitted or top-dose-only effect; inactive = flat fitted curve, though single readings scatter.

Experiments:
Assay in all cases: qHTS profiling for inhibitors of Plasmodium falciparum proliferation (AID 504749); also: nearly all actives have a fitted effect of over 60% in size
Conditions in all cases: P. falciparum in erythrocytes, SYBR Green DNA, 72 h; series mostly up to 28.7 µM
CP335 = tested on: CP335
Summary of the method: (§1)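 Three-day growth assay of blood-stage parasites in erythrocytes (0.3% parasitemia, 2.5% hematocrit) at 37 C, 5% CO2, quantified by SYBR Green DNA staining after overnight detergent lysis.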

DFO2036 = tested on: DFO2036
Summary of the method: as §1

DIV14 = tested on: DIV14
Summary of the method: as §1

DIV17 = tested on: DIV17
Summary of the method: as §1

DIV30 = tested on: DIV30
Summary of the method: as §1

Dd2 = tested on: Dd2
Summary of the method: as §1

ECU = tested on: ECU
Summary of the method: as §1

FAB9 = tested on: FAB9
Summary of the method: as §1

GB4 = tested on: GB4
Summary of the method: as §1

HB3 = tested on: HB3
Summary of the method: as §1

Measured: Potency

CC(C)CCC[C@@H](C)[C@H]1CC[C@H]2[C@@H]3CC=C4C[C@@H](O)CC[C@]4(C)[C@H]3CC[C@]12C
inactive: all assays above

NCCN
inactive: all assays above

CCCCC(CC)CCC(CC(C)C)OS(=O)(=O)O (stereo not given)
inactive: all assays above

CCCCC
inactive: all assays above

Cc1cc(=O)c(C(=O)N[C@@H](C(=O)N[C@@H]2C(=O)N3C(C(=O)O)=C(CSc4nnnn4C)CS[C@H]23)c2ccc(O)cc2)c[nH]1
inactive: all assays above

CC1(C)S[C@@H]2[C@H](NC(=O)C3(N)CCCCC3)C(=O)N2[C@H]1C(=O)O
inactive: all assays above

O=C(O)c1ccc(NC(=O)[C@H](Cc2ccc(O)cc2)NC(=O)c2ccccc2)cc1
inactive: all assays above

O=P(O)(O)O
inactive: all assays above

COc1cc(S(C)=O)ccc1-c1nc2ncccc2[nH]1 (stereo not given)
inactive: all assays above

O=[n+]1ccn([O-])c2ccccc21
inactive: all assays above

CC(=O)Nc1ccc(OC(=O)c2ccccc2O)cc1
inactive: all assays above

Cc1cc(-c2ccc(N=Nc3ccc4c(S(=O)(=O)O)cc(S(=O)(=O)O)c(N)c4c3O)c(C)c2)ccc1N=Nc1ccc2c(S(=O)(=O)O)cc(S(=O)(=O)O)c(N)c2c1O
inactive: all assays above

COc1ccc(C(=O)CCC(=O)O)c2ccccc12
inactive: all assays above

COC(=O)C(CN)c1c[nH]c2ccc(OC)cc12 (stereo not given)
inactive: all assays above

CC(=O)Oc1cccc(C(=O)O)c1OC(C)=O
inactive: all assays above

OB(O)O
inactive: all assays above

COc1cc(C)c(/C=C/C(C)=C/C=C/C(C)=C/C(=O)O)c(C)c1C
inactive: all assays above

CCC(C(=O)NC(N)=O)c1ccccc1 (stereo not given)
inactive: all assays above

c1ccc2ccccc2c1
inactive: all assays above

N[C@H](CC(=O)O)C(=O)O
inactive: all assays above

O=C(CCCCCCCCCCCCC1CCCC1)Nc1ccc(S(=O)(=O)c2ccc(NC(=O)CCCCCCCCCCCCC3CCCC3)cc2)cc1
inactive: all assays above

CCOC(=O)c1cc(-c2ccccc2)nc2ccc(C)cc12
inactive: all assays above

O=C(O)CCCC/C=C(\c1ccccc1)c1cccnc1
inactive: all assays above
